Experimental data reported in PubChem BioAssay (NCATS).
Where “and” joins values, the source holds several entries; their conditions need not be identical. Identical values can stand only once. Inconclusive results are not listed. Where a call stands in place of a potency, no number is given. Calls of active or inactive are those of the source. Calls come from the whole dose curve.

What was measured:
[1] = Cytotoxicity counterscreen for inhibitors of SARS-CoV-2 cell entry (AID 1645845); note: nearly all actives have a fitted effect of over 50% in size
Summary of the method: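 Expi293F/hACE2 cells seeded overnight; cpd pin-transferred in DMSO, 1 h preincubation, + media, 48 h 37 C 5% CO2; ATPLite 1step luminescence; normalized to cells and no cells.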

[2] = Primary qHTS to identify inhibitors of SARS-CoV-2 cell entry (AID 1645846); settings: activity change, negative = inhibition: at 57.1 µM (top of the series) unless noted; note: nearly all actives have a fitted effect of over 45% in size
Summary of the method: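 HEK293-ACE2 (Expi293F, stable hACE2), 1500 cells/well, o/n 37C; cpd 23 nL pin, 1 h; MLV-PP w/ SARS-CoV-2-S (Wuhan-Hu-1, Δ19 C-term); 48 h 37C; Bright-Glo luminescence; normalized vs S-PP and bald PP.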
Potency is the fitted concentration of half-maximal effect.

Row | SMILES | Potency [1] | Potency [2] | activity change, negative = inhibition [2] [%]
1 | C#Cc1cccc(Nc2ncnc3cc(OC)c(OCCCCCCC(=O)NO)cc23)c1 | 10 µM (active) | inactive | –
2 | CC[C@@H](C)[C@H](NC(=O)[C@H](CC1CCCCC1)NC(=O)c1ccno1)C(=O)N1CCC2(CCc3ccccc32)CC1 | inactive | inactive | –
3 | Cc1ccccc1-n1c(Cn2cnc3c(N)ncnc32)nc2cccc(C)c2c1=O | inactive | inactive | –
4 | CCOc1cc2ncc(C#N)c(Nc3ccc(OCc4ccccn4)c(Cl)c3)c2cc1NC(=O)/C=C/CN(C)C | inactive | 8.91 µM (active) and 2.51 µM (active) | –
5 | Cn1cncc1[C@@](N)(c1ccc(Cl)cc1)c1ccc2c(c1)c(-c1cccc(Cl)c1)cc(=O)n2C | inactive | – | -13
6 | CCOC(=O)c1c(C)n(C)c2ccc(O)cc12 | inactive | – | -9.91
7 | O=C(O)CCC1CCC(c2cc(F)ccc2F)(S(=O)(=O)c2ccc(Cl)cc2)CC1 (stereo unspecified) | inactive | – | -2.05
8 | NC(=O)C1CCCc2c1[nH]c1ccc(Cl)cc21 (stereo unspecified) | inactive | inactive | –
9 | CCNC(=O)c1noc(-c2cc(C(C)C)c(O)cc2O)c1-c1ccc(CN2CCOCC2)cc1 | inactive | – | -24.6
10 | Cc1ccc(C(=O)Nc2ccc(CN3CCN(C)CC3)c(C(F)(F)F)c2)cc1C#Cc1cnc2cccnn12 | 31.6 µM (active) | 8.91 µM (active) | –
11 | Cn1cc(-c2ccc3nnc(C(F)(F)c4ccc5ncccc5c4)n3n2)cn1 | inactive | inactive | –
12 | CCCCCN(CCC12CC3CC(CC(C3)C1)C2)C(=O)NCCCc1ccncc1 | inactive | – | -12.6
13 | CC(C)C[C@H](NC(=O)[C@@H](O)[C@H](N)Cc1ccccc1)C(=O)O | inactive | – | -29.5
